The whole screen tested about 10,000 compounds, of which about 320 (3.2%) were called active. The entries come from a sample that favours actives as a whole. Values without a mark were called inactive. Rule as the data show it: active = CPE inhibition mostly above about 9.1% (no sharp cut-off); inactive = mostly below about 7.2%.

This assay in a line: antivirals protecting cells from dengue CPE – CPE readout, HTS (AID 540333). The conditions noted are these: Dengue virus CPE inhibition in host cells, at 20 µM; active compounds read high.
With `CCn1cc(CNC(=O)c2cccc([N+](=O)[O-])c2)c(C)n1`, the CPE inhibition was 0.4%.

With `N#C/C(=C\c1ccc(OC(=O)c2ccc(Br)s2)cc1)c1nc2ccccc2[nH]1`, the CPE inhibition is 8.02%.

Regarding `CCOc1ccc(Br)cc1CNCCN1CCOCC1`, the CPE inhibition result was “inactive”. For the compound `O=C1c2cccc3cccc(c23)C(=O)N1CCN1CCN(CC(O)COc2ccc3ccccc3c2)CC1` (stereo not drawn), the CPE inhibition entry is “inactive”. Next, `CS(=O)(=O)N1CCN(c2ccc([N+](=O)[O-])c(NCc3ccc(Cl)cc3)c2)CC1`: 1.16%; `Cn1c2ccccc2c(=O)c2c(=O)n(C3CCCCC3)c(-c3ccco3)nc21`: 10.4%; `Cc1ccc(-n2[nH]c3c4c(ccc3c2=O)C(=O)c2ccccc2C4=O)cc1`: 17% (active). Next, `O=C(Nc1cccc(-c2cn3ccccc3n2)c1)c1cccs1`: 0.18%.

On to `Cc1ccc(-n2c(SCC(=O)Nc3cccc(S(N)(=O)=O)c3)nc3ccccc32)cc1`, for which the CPE inhibition is 10.4%. Under `CC12CCC(C(=O)N(NC(=O)c3cccnc3)C1=O)C2(C)C` (stereo not drawn) stands 2.09%. Take `CCOc1ccc(C(=O)Nc2cc(-c3nc4ccccc4[nH]3)ccc2Cl)cc1[N+](=O)[O-]`: the CPE inhibition entry is “inactive”. Next, `Cc1c(Cl)cccc1Nc1nc(N)nc(CSc2nc3ccccc3s2)n1`: 10.3% (active); `COc1ccccc1-n1cc(-c2ccc(Cl)cc2)[nH]c1=O`: 0.275%. Next, `Cc1nc2sc(C(c3ccc(F)cc3)N3CCN(C(=O)c4ccco4)CC3)c(O)n2n1` (stereo not drawn): 0.39%; `COc1ccc(-n2c(C)cc(/C=N/Nc3nc(N4CCOCC4)nc(N4CCOCC4)n3)c2C)cc1`: “inactive”; `Cn1nccc1C(=O)Nc1ccn(C23CC4CC(CC(C4)C2)C3)n1`: 1.19%. Under `Cc1cccn2c(=O)c(/C=C(\C#N)C(=O)NCc3ccco3)c(N3CCC(C(N)=O)CC3)nc12` stands 0.26%. In the case of `O=C(CSc1cccc[n+]1[O-])Nc1cc(S(=O)(=O)N2CCOCC2)ccc1Cl`, the CPE inhibition result is “inactive”. For the compound `CCOC(=O)c1c(CSc2ccc(C)cc2)oc2ccc(O)cc12`, the CPE inhibition is 20.7% (active).

As for `O=C1CN(C(=O)CSc2nnc3ccccn23)c2ccccc2N1`, the CPE inhibition is 0.845%. Next, `CCCS(=O)(=O)Nc1c(OC)ccc2c1c(C(=O)OCC)c(C)n2C`: “inactive”. Under `CCOC(=O)c1c(C)[nH]c(C(=O)COC(=O)[C@H](C)NC(=O)c2ccccc2Cl)c1C` stands 0.24%; under `CCCc1cc(=O)[nH]c(SCC(=O)N2CCN(S(=O)(=O)c3ccc4ccccc4c3)CC2)n1`, “inactive”.

Take `N#Cc1c(-c2ccccc2)nc(SCC(=O)Nc2ccccc2)[nH]c1=O`: the CPE inhibition entry is “inactive”. Next, `CNc1nc(Nc2ccc(C)c(Cl)c2)nc(N)c1[N+](=O)[O-]`: 9.08% (active); `Cc1cccc(CSC(Nc2ccc(F)cc2)=C(C#N)C#N)c1`: 0.46%; `CCCCCCCCNC(=O)/C(C#N)=C/c1ccc(SC)cc1`: 0.185%. Next, `CCN(CC)c1ccc(/C=N/NC(=O)c2ccco2)cc1`: 1.16%; `Cc1cc(OCCOCCN(C)C)ccc1Cl`: 0.765%.

On to `Cn1cccc1CC(=O)N/N=C/C=C/c1ccccc1`, for which the CPE inhibition was 0.02%. Next, `S=C(Nc1ccccc1Oc1ccccc1)Nc1cccc(Cl)c1Cl`: 12.8% (active).

For `Cc1ccc(NC(=O)CSc2ccccc2NC(=O)c2ccccc2)cc1Cl`, the CPE inhibition is 2.96%. Next, `Cc1ccc(-n2c(SCC(=O)NCCN3C(=O)CSC3=O)nnc2-c2cccc(C)c2)cc1`: 0.355%; `COc1cc(C2Nc3ccccc3C(=O)N2c2ccccc2)c(Br)cc1OCC(=O)O` (stereo not drawn): “inactive”.

With `CCOC(=O)N1CCN(C(=O)COc2cccc3c2CCN(Cc2ccc(F)cc2)C3=O)CC1`, the CPE inhibition is 0.16%.

As for `CCOC(=O)[C@@H]1[C@H]2COc3cc(OC)ccc3[C@@H]2N2C(=O)N(c3ccccc3)C(=O)[C@]12C`, the CPE inhibition was 0.065%. Regarding `c1ccc(NCc2nc3ccccc3n2CCOc2ccccc2)cc1`, the CPE inhibition is 0.715%.

For `COC(=O)Cc1ccc(NC(=S)N2CCN(c3cccc(O)c3)CC2)cc1`, the CPE inhibition is 0.105%. `COC(=O)[C@@]1(Cc2ccc(F)cc2)[C@H]2c3cc(C(=O)N(C)C)n(C[C@H](O)CO)c3C[C@H]2CN1C(=O)c1ccccc1`: the CPE inhibition was 0.25%. Next, `CC[C@@]12C(=O)N(c3cccc(Br)c3)C(=O)N1[C@H](c1cccc(C)c1)[C@@H]1C(=O)N(Cc3ccccc3)C(=O)[C@@H]12`: 12.7% (active). On to `Cc1ccc(N=Nc2ccc(O)c3ncccc23)cc1`, for which the CPE inhibition is 0.345%.

As to `O=C(NNc1ccccc1Cl)C(O)(c1cccc(C(F)(F)F)c1)c1cccc(C(F)(F)F)c1`, the CPE inhibition was 20.4% (active). Next, `CC(C)c1nc(C#N)c(N2CCOCC2)o1`: “inactive”.

In the case of `COc1ccc(CC(=O)NNc2ncnc3c2cnn3-c2ccc(C)cc2)cc1OC`, the CPE inhibition is 2.76%. Under `CC(C)(C)N1C(=O)[C@H]2[C@@H](c3ccc(Br)cc3)N3C(=O)N(c4cccc(Cl)c4)C(=O)[C@@]3(Cc3ccccc3)[C@H]2C1=O` stands 31.9% (active); under `Cc1ccc(NC(=O)CCC(=O)NNS(=O)(=O)c2ccccc2)cc1C`, “inactive”.

Regarding `C/C(=N\NC(=O)CSc1nnc(C)s1)c1ccc(Cl)cc1`, the CPE inhibition entry was “inactive”.

For `CSc1n[nH]c2nc3c(c(=O)n12)C1(CCCC1)Cc1ccccc1-3`, the CPE inhibition entry was “inactive”.

Take `CCn1c(COc2ccc(Cl)cc2)nnc1SC1CCc2ccccc2C1=O` (stereo not drawn): the CPE inhibition is 1.03%. As for `O=C(COC(=O)CC1c2ccccc2CCN1S(=O)(=O)c1ccccc1)Nc1ccccc1` (stereo not drawn), the CPE inhibition was 0.325%. Under `COc1ccc(C2CC(=O)C3=C(C2)Nc2ccccc2NC3c2coc3ccccc3c2=O)cc1OC` (stereo not drawn) stands 51.7% (active). Under `O=C(CNC(=O)C12CC3CC(CC(C3)C1)C2)N1CCN(S(=O)(=O)/C=C/c2ccccc2)CC1` stands 0.155%.

`Cc1[nH][nH]c(=O)c1C`: the CPE inhibition is 0.36%.

With `Cn1cnnc1SC1c2cccc3cccc(c23)C1NS(=O)(=O)c1ccccc1` (stereo not drawn), the CPE inhibition was 0.485%.

As for `COc1ccc(NS(=O)(=O)c2ccc(OC)c(NC(=O)CCC3CCCCC3)c2)cc1`, the CPE inhibition was 0.695%. Next, `CC(C(=O)Nc1sc2c(c1C(=O)NCC1CCCO1)CCC2)N1C(=O)c2ccccc2C1=O` (stereo not drawn): “inactive”; `CCN(CC)c1ccc(S(=O)(=O)Nc2cc(Cl)ccc2Cl)cc1NC(=S)NC(=O)C1CCCC1`: 26.9% (active); `CCCCn1[nH]c(-c2ccccc2)cc1=O`: “inactive”.

`Cc1ccc(C(=O)OC(C(=O)Nc2ccc(Cl)cc2C(F)(F)F)c2ccccc2)cc1` (stereo not drawn): the CPE inhibition is 7.33%.

`O=[N+]([O-])c1ccc(N2CCOCC2)cc1SCc1ccco1`: the CPE inhibition is 0.08%. Next, `CC(C)=NOC(=O)c1ccc(-c2ccccc2)cc1`: 0.26%; `N#Cc1ccsc1NC(=O)CN(Cc1ccccc1)Cc1ccccc1`: 9.87% (active); `Cc1ccc(C)c(S(=O)(=O)Nc2nc(C)c(C(=O)Nc3ccccc3)s2)c1`: “inactive”. Next, `Cc1ccc(-n2nnnc2SC(C(=O)c2c[nH]c3ccccc23)c2ccccc2)cc1` (stereo not drawn): “inactive”; `CNC(=O)/C(C#N)=C/c1c(N(Cc2ccccc2)Cc2ccccc2)nc2ccccn2c1=O`: 14.1% (active); `O=C(Nc1nc(-c2cccs2)cs1)C1=COCCO1`: “inactive”. Under `CC(=O)NC(Cc1ccccc1)C(=O)OCC(=O)c1ccc(Br)cc1` (stereo not drawn) stands “inactive”; under `COC(=O)c1c(NC(=O)CN(c2ccccc2)S(C)(=O)=O)sc2c1CCCC2`, 18% (active); under `COc1ccc(NC(=S)N(CCN(C)C)C(C)c2ccco2)cc1` (stereo not drawn), 1.96%. Regarding `O=C(CN1C2=NCCCN2c2ccccc21)c1cccc(Br)c1`, the CPE inhibition was 4%.

Turning to `Cc1cccc(NC(=S)N/N=C2/CCCCc3ccccc32)c1`, the CPE inhibition is 11.6% (active). Next, `CCN(Cc1ccccc1)c1ccc(/C=N/N=C(N)N)cc1`: “inactive”.

For `O=C(Nc1nc(-c2ccc(Cl)cc2)cs1)NC1CCCCC1`, the CPE inhibition is 20.3% (active). Next, `CN(C)S(=O)(=O)c1cccc(NC(=O)CCSc2ccc(Cl)cc2)c1`: “inactive”; `CCOC(=O)C(=CNc1cc(C)ccn1)C(=O)OCC`: “inactive”. Next, `CCOC(=O)CCCNC(=O)COC(=O)[C@@H]1CCCN1S(=O)(=O)c1ccc(Cl)cc1`: “inactive”.

For `N#Cc1ccsc1NC(=O)CN1CCN(c2ccccc2O)CC1`, the CPE inhibition entry was “inactive”. Take `O=S(=O)(NCCCc1ccccc1)c1cccc2nsnc12`: the CPE inhibition is 0.135%. Under `CCNC(=O)/C(C#N)=C/c1c(N2CCN(Cc3ccc4c(c3)OCO4)CC2)nc2c(C)cccn2c1=O` stands “inactive”; under `O=C(Nc1ccn(-c2ccccc2)n1)c1ccc(Cl)cc1`, 0.155%; under `COc1cc(OC)cc(-c2c(-c3cccs3)c3cc(-c4cccc5[nH]ccc45)ccc3n2C)c1`, 11.7% (active). Next, `COCCNC(=O)c1onc(CSc2cccc(OC)c2)c1C(=O)NCCOC`: 0.425%. Next, `CC1(C(=O)NC(=S)N(Cc2ccccc2)c2ccccn2)CC1(Cl)Cl` (stereo not drawn): 0.075%; `COC(=O)C1=C(NC(=O)COc2ccc3ccccc3c2)CCS1`: 1.12%.

On to `COc1ccc(N=Cc2cc3c(cc2O)OC(N)=C(C#N)C3c2ccccc2)cc1` (stereo not drawn), for which the CPE inhibition is 13.1% (active). Turning to `O=C1NC(c2ccc(-c3ccccc3[N+](=O)[O-])o2)C(C(=O)c2ccc(Cl)cc2)C(O)(C(F)(F)F)N1` (stereo not drawn), the CPE inhibition was 30.5% (active). Under `Cc1ccc(NC(=O)CSc2ccccc2NC(=O)c2ccccc2Cl)cc1Cl` stands 9.34%.

Consider `S=C(NCCc1ccccc1)NC1CC1`, for which the CPE inhibition result was “inactive”.

For `Cc1ccc2[nH]c(=O)c(CN(Cc3cccs3)C(=S)NCC3CCCO3)cc2c1` (stereo not drawn), the CPE inhibition is 0.245%.

`CCc1ccc(OC(C)c2nnc(SCC(=O)Nc3ncccc3C)n2C)cc1` (stereo not drawn): the CPE inhibition was 0.355%. In the case of `CCOc1ccc(NCc2nnc(SCc3ccc(Cl)cc3)n2-c2ccccc2)cc1`, the CPE inhibition was 15.5% (active). Next, `O=C(CCN1C(=O)c2ccccc2C1=O)C1=NN[C@@H]2C(=O)N(c3cccc(F)c3)C(=O)[C@H]12`: 1.32%. Next, `O=C(c1cnn(C(=O)c2ccccc2)c1)c1ccccc1O`: 2.51%.

The values are drawn from PubChem BioAssay AID540333 (Southern Research Specialized Biocontainment Screening …, 2011).
